In PubChem BioAssay (Tox21):
Results filed as inconclusive are left out. A call without a number means that no potency is given here. Calls of active or inactive are those of the source. Calls come from the whole dose curve; as a rule, active = well fitted cell-killing curve with a large enough effect in the repeat runs; inconclusive = weak or mixed curves, or effect the other way; inactive = flat fitted curve, though single readings scatter.

Experiment: qHTS RealTime-Glo MT Cell Viability Assay in HEK293 cells - 0 hour (AID 1224880); note: nearly all actives have a fitted effect of over 45% in size; for activity change, negative = cytotoxicity: top concentration of the series differs between compounds
Details: RealTime-Glo luminescence; series mostly up to 76.8 µM
From the text: U.S. Tox21 Program National Center for Advancing Translational Sciences [NCATS] NIH Chemical Genomics Center [NCGC] U.S. Environmental Protection Agency [EPA] National Institutes of Environmental Health Sciences [NIEHS] National Toxicology Program [NTP] U.S. Food and Drug Administration [FDA] Tox21 Assay Overview: Measure of cell viability is critical in the cell-base assay. Analysis of cell viability is necessary for the characterization of cell responses to cytotoxic drugs and environmental stress. A RealTime-Glo MT Cell Viability Assay to monitor cell viability in real time of continues cell culture during 40 hours of compound treatment was used to screen Tox21 10K library compounds in Hek293 cells. The RealTime-Glo MT Cell Viability Assay is a nonlytic, homogeneous, bioluminescent method to measure cell viability in real time using a simple, plate-based method. The assay involves adding NanoLuc luciferase and a cell-permeant prosubstrate to cells in culture. Viable cells reduce the proprietary prosubstrate to generate a substrate for NanoLuc luciferase. This substrate diffuses from cells into the surrounding culture medium, where it is rapidly used by the NanoLuc Enzyme to produce a luminescent signal. The signal correlates with the number of viable cells, making the assay well suited for cytotoxicity studies.
Tox21 Assay Protocol Summary: The mixture of Hek293 cell suspension and reagents were dispensed at 600cells/6 ul/well in 1536-well tissue culture treated black solid bottom plates using a Multidrop dispenser. After the assay plates were incubated at a 37 C/5% CO2 incubator for 5 hours, 23 nL of compounds dissolved in DMSO, positive and negative controls was transferred to the assay plate by a pintool work station. The plates were incubated at 37 C for 40 hours. The luminescence intensity were measured at 0h, 8h, 16h, 24h, 32h and 40h time points using ViewLux plate reader during compound treatment.
Potency is the fitted concentration of half-maximal effect.

Row | SMILES | Potency | activity change, negative = cytotoxicity
1 | CC(Cl)C(C)Cl (stereo not given) | inactive | 
2 | CC[C@H]1C[C@H]2[C@@H]3CCC4=CC(=O)CC[C@@H]4[C@H]3CC[C@]2(C)[C@H]1O | inactive | 
3 | CCOc1ccc(C(C)(C)COCc2cccc(Oc3ccccc3)c2)cc1 | inactive | 
4 | CC(=O)C(C)(C)C | inactive | 
5 | CCOP(=S)(OCC)SCn1nnc2ccccc2c1=O | inactive | 
6 | CCOP(=O)(OCC)Oc1ccc([N+](=O)[O-])cc1 | inactive | 
7 | CC1C(=O)C[C@]2(C(C)C)C[C@H]12 (stereo not given in full) | inactive | 
8 | O=C1CN=C(c2ccccc2)c2cc(Cl)ccc2N1CC1CC1 | 16.3 µM (active) | 
9 | Cn1sc(Cl)cc1=O | inactive | 
10 | CC(C)=CCOc1c2occc2cc2ccc(=O)oc12 | inactive | 
11 | CCCCNP(N)(N)=S | inactive | 
12 | Clc1cccc(SC2CCNCC2)n1 | inactive | 
13 | CC(C)N(CCC(C(N)=O)(c1ccccc1)c1ccccn1)C(C)C (stereo not given) | inactive | 
14 | OCCCBr | inactive | 
15 | O=C(NCc1cccnc1)Nc1ccc([N+](=O)[O-])cc1 | inactive | 
16 | CCOC(=O)C(Cl)C(C)=O (stereo not given) | inactive | 
17 | O=C1NCN(c2ccccc2)C12CCN(CCCOc1ccc(F)cc1)CC2 | inactive | 
18 | C[C@H]1CNCCc2ccc(Cl)cc21 | inactive | 
19 | ClCCCCBr | inactive | 
20 | c1ccoc1 | inactive | 

Row | SMILES | Potency | activity change, negative = cytotoxicity
21 | CC(=O)[C@H]1CC[C@H]2[C@@H]3CC[C@H]4C[C@](C)(O)CC[C@]4(C)[C@H]3CC[C@]12C | inactive | 
22 | O=S1OC[C@@H]2[C@H](CO1)[C@]1(Cl)C(Cl)=C(Cl)[C@@]2(Cl)C1(Cl)Cl (stereo not given in full) | inactive | 
23 | CCOS(C)(=O)=O | inactive | 
24 | Cl/C=C\Cl | inactive | 
25 | CCC(C)(NC(=O)c1cc(Cl)c(C)c(Cl)c1)C(=O)CCl (stereo not given) | inactive | 
26 | NC(=O)CI | inactive | 
27 | O=C(O)COc1ccc(Cl)cc1 | inactive | 
28 | CS/C(C)=N/OC(=O)N(C)SN(C)C(=O)O/N=C(\C)SC | inactive | 
29 | CC(C)(Cl)[N+](=O)[O-] | inactive | 
30 | CNC(C)Cc1ccccc1OC (stereo not given) | inactive | 
31 | Brc1ccccc1 | inactive | 
32 | COP(=S)(OC)Oc1ccc([N+](=O)[O-])cc1Cl | inactive | 
33 | Nc1ccc([N+](=O)[O-])cc1[N+](=O)[O-] | inactive | 
34 | O=S1(=O)OC(c2cc(Br)c(O)c(Br)c2)(c2cc(Br)c(O)c(Br)c2)c2ccccc21 | 10 µM (active) | 
35 | Oc1ccc(Cl)c(Cl)c1Cl | inactive | 
36 | C=CC(=O)OCC(C)O (stereo not given) | inactive | 
37 | CCCN(CCC)c1c([N+](=O)[O-])cc(S(C)(=O)=O)cc1[N+](=O)[O-] | inactive | 
38 | CO[C@@H]1[C@H](OC(=O)NC(=O)CCl)CC[C@]2(CO2)[C@H]1[C@@]1(C)O[C@@H]1CC=C(C)C |  | 1.11% [at 15.8 µM] (inactive)
39 | Clc1cc(Cl)c(Cl)c(Cl)c1 | inactive | 
40 | CCOP(=S)(OCC)Oc1cc(Cl)c(Br)cc1Cl | inactive | 
